How the values were obtained:
[1] = biological target: T1, Ephrin type-A receptor 3 (Homo sapiens) (UniProt P29320); conditions: at 10 µM
T1 sequence (whole entry): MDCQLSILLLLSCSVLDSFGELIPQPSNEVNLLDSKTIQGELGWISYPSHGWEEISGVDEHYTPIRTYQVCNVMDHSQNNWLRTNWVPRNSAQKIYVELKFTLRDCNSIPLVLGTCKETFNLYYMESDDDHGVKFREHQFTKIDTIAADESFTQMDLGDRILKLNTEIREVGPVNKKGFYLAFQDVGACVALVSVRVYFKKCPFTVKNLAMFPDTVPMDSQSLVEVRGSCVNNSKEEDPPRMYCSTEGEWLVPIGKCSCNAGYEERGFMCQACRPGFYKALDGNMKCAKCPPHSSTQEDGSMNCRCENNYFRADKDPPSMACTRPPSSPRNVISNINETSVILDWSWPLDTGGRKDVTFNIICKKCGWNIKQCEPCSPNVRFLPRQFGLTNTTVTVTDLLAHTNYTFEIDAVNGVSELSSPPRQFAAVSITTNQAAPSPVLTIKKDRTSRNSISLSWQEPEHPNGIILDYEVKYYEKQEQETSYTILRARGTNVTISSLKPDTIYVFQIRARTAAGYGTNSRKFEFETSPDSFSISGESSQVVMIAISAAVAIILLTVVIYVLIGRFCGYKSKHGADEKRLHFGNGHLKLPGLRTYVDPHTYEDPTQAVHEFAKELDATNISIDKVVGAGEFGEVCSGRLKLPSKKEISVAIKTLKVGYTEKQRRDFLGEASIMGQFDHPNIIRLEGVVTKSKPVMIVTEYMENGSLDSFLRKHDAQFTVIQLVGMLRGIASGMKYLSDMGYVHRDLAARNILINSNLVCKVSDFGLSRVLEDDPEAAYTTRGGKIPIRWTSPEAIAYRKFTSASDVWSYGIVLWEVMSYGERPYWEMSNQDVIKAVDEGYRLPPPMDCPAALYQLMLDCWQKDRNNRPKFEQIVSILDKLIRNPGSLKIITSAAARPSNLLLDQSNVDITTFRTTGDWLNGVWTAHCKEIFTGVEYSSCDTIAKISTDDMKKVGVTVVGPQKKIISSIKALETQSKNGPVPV

[2] = biological target: Ephrin type-A receptor 4 (Homo sapiens) (UniProt P54764); conditions: at 1 µM
Ephrin type-A receptor 4 (Homo sapiens), sequence (P54764 whole entry): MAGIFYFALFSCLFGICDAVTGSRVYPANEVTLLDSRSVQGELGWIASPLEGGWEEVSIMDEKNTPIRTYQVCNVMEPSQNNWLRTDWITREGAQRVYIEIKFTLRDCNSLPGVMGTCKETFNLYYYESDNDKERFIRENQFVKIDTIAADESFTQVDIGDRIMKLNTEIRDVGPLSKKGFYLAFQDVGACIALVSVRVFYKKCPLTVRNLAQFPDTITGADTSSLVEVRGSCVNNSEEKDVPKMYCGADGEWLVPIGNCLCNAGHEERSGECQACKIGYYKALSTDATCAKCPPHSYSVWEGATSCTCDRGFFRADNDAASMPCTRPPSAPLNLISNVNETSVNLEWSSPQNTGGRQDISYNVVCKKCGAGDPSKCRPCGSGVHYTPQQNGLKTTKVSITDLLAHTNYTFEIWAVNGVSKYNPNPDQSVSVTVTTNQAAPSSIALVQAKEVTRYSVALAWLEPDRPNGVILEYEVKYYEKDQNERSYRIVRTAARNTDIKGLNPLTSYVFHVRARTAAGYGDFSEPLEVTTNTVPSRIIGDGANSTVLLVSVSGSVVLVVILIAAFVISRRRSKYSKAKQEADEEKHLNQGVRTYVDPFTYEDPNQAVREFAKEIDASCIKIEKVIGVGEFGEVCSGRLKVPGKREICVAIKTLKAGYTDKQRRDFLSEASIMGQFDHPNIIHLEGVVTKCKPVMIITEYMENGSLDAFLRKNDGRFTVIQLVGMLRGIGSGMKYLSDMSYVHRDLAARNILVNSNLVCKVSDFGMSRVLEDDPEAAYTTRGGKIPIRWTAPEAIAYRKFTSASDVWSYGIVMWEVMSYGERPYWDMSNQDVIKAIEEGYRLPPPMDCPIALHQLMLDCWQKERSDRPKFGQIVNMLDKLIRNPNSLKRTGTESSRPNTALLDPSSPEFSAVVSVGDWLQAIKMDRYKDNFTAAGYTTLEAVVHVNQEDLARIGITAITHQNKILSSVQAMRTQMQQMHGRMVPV

[3] = biological target: Ephrin type-A receptor 4 (Homo sapiens) (UniProt P54764); conditions: at 10 µM
[4] = biological target: Ephrin type-A receptor 5 (Homo sapiens) (UniProt P54756); conditions: at 1 µM
Ephrin type-A receptor 5 (Homo sapiens), sequence (P54756 whole entry): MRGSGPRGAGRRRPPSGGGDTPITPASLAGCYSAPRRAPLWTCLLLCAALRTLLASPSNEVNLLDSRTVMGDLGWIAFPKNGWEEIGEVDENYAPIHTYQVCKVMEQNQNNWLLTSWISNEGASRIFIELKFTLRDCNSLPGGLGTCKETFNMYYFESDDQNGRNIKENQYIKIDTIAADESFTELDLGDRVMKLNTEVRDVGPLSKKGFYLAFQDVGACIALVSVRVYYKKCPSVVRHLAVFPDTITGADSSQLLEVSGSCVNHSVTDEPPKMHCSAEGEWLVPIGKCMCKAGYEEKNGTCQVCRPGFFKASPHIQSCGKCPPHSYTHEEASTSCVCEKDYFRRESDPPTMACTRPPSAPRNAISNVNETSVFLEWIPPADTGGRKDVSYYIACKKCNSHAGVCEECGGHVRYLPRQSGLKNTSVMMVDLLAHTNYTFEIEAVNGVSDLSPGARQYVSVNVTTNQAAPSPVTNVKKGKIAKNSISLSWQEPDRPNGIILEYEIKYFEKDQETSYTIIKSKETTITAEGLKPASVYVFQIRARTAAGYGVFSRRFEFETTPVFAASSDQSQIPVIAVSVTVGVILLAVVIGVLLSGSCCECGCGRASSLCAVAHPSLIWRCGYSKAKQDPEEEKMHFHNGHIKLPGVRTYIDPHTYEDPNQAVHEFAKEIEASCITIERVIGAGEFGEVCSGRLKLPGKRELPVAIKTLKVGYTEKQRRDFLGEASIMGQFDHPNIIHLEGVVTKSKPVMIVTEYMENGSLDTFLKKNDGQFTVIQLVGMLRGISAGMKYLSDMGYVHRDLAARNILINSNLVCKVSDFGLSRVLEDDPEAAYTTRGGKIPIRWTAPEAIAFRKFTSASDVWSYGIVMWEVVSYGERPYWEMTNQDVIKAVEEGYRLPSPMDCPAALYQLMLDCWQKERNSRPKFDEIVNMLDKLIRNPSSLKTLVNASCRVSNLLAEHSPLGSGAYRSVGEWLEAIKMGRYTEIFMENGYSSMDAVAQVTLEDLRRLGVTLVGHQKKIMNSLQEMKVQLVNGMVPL

[5] = biological target: Ephrin type-A receptor 5 (Homo sapiens) (UniProt P54756); conditions: at 10 µM
[6] = biological target: Ephrin type-A receptor 7 (Homo sapiens) (UniProt Q15375); conditions: at 1 µM
Ephrin type-A receptor 7 (Homo sapiens), sequence (Q15375 28-998 limits assumed): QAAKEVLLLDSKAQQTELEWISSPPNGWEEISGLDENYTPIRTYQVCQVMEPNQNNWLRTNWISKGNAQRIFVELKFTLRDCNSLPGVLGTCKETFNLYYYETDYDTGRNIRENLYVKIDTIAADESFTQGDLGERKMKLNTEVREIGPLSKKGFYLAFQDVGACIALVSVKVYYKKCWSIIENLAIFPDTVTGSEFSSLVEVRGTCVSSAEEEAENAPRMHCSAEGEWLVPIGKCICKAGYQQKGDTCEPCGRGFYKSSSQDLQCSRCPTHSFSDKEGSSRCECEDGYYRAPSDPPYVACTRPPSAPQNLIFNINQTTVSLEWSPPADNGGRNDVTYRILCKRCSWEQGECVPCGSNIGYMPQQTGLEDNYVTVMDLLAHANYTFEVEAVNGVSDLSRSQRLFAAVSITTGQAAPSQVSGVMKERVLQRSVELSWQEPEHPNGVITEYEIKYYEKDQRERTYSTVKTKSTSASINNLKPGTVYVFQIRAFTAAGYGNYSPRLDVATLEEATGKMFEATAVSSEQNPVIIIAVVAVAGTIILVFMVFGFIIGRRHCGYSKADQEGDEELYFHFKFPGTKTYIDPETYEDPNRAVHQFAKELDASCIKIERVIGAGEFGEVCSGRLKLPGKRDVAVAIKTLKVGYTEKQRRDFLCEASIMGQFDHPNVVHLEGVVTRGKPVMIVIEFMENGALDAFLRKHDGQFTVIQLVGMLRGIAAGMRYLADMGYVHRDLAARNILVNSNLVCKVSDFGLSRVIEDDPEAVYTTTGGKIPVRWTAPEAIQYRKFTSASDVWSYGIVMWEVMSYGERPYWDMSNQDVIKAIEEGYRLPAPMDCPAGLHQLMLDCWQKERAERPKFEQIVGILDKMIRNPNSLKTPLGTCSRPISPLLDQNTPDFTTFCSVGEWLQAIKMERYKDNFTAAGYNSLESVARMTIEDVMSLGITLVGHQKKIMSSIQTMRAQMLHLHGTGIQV

[7] = biological target: Ephrin type-A receptor 7 (Homo sapiens) (UniProt Q15375); conditions: at 10 µM
[8] = biological target: T2, Ephrin type-A receptor 8 (Homo sapiens) (UniProt P29322); conditions: at 1 µM
T2 sequence (whole entry): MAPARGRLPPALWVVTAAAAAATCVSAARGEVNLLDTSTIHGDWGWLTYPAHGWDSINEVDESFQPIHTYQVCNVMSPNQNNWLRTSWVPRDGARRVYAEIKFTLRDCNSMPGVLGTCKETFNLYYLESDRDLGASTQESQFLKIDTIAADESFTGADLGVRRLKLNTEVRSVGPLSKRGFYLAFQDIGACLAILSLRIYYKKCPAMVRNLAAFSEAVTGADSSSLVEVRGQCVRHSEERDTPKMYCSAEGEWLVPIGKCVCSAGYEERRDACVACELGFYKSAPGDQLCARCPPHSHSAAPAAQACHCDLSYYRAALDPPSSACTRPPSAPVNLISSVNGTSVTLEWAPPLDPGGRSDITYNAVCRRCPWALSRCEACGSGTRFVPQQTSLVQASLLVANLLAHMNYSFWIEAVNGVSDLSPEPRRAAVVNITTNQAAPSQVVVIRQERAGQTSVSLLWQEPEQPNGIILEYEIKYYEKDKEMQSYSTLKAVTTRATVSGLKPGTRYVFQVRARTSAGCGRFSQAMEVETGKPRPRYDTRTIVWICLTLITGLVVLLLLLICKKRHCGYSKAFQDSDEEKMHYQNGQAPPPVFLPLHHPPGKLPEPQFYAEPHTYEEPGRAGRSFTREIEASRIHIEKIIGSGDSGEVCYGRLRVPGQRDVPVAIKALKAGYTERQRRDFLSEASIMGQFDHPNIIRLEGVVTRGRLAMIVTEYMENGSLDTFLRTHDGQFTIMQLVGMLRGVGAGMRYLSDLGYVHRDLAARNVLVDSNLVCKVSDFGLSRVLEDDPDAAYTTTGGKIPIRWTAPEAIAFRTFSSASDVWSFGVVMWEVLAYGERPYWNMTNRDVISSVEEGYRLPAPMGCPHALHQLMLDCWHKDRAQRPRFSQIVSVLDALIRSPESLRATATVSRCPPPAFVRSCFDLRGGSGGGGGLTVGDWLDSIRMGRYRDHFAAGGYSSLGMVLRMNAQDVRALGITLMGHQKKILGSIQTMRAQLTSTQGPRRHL

[9] = biological target: T2, Ephrin type-A receptor 8 (Homo sapiens); conditions: at 10 µM
[10] = biological target: T3, Ephrin type-B receptor 1 (Homo sapiens) (UniProt P54762); conditions: at 1 µM
T3 sequence (whole entry): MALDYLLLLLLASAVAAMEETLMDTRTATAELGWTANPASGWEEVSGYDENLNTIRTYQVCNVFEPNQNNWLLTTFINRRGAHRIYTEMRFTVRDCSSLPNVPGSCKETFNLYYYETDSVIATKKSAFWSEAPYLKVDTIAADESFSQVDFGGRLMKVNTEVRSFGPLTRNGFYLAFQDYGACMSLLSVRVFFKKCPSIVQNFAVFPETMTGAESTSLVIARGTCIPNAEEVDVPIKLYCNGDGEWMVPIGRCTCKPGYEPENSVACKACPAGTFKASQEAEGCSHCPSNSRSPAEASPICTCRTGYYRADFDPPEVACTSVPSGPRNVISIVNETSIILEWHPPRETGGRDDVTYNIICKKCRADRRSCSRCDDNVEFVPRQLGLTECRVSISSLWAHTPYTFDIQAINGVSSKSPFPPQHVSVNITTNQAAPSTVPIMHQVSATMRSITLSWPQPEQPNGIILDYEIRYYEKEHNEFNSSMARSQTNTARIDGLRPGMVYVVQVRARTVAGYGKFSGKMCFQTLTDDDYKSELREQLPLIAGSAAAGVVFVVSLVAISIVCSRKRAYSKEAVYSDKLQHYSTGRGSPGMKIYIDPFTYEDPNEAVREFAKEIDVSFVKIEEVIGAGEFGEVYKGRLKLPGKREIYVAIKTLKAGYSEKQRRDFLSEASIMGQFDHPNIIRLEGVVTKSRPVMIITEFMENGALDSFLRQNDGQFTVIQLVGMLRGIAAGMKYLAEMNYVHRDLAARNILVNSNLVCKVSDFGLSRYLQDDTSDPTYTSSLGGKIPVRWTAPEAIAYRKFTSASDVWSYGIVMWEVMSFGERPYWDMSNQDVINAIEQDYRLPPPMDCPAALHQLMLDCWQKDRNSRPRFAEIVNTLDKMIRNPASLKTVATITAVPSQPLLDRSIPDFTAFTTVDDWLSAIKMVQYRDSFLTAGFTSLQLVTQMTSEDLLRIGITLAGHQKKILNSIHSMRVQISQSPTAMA

O=[N+]([O-])/C=C/c1ccc2c(c1)OCO2
residual activity [1]: 95%
residual activity [2]: 112%
residual activity [3]: 100%
residual activity [4]: 103%
residual activity [5]: 93%
residual activity [6]: 95%
residual activity [7]: 89%
residual activity [8]: 100%
residual activity [9]: 103%
residual activity [10]: 115%

— ChEMBL document CHEMBL2218924, “A broad activity screen in support of a chemogenomic map for kinase signalling research and drug discovery” (Biochem J, 2013)
